# GDH-TPI counter – counter-screen for M. tuberculosis FBA inhibitors: GDH-TPI coupled enzymes | GDH-TPI coupled enzyme counterscreen, NADH absorbance | inhibition, % at 4.8 µM | 360,000 tested, 1.2% active | AID 588335; in the data active means inhibition above about 30%;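 further: 0% = DMSO wells and 100% = wells lacking the enzyme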
# Mtb betalactam – beta-lactam sensitization of Mtb H37Rv. M. tuberculosis H37Rv growth with meropenem, percent inhibition. inhibition, % at 25 µM. 330,000 tested, 0.27% active. AID 434955; call rule not given here;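 further: growth measured after seven days incubation then overnight dye step; 0% = bacteria only wells and 100% = bacteria with antibiotic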
# RecA splice inh – inhibitors of M. tuberculosis RecA intein splicing; P9WHJ3; cell-free RecA intein splicing, fluorescence; AID 2221; inhibition, % (concentration not given with the values); 290,000 tested, 0.75% active; in the data active means inhibition above about 30%;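 further: 0% = vehicle wells and 100% = reference inhibitor control wells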
# UGM FP inh – inhibitors of M. tuberculosis UDP-galactopyranose mutase | 320,000 tested, 0.06% active | P9WIQ1 | purified UGM, fluorescence polarization probe displacement | inhibition, % at 10 µM; in the data active means inhibition above about 10%, passing the limit was not always enough
# Rv3671c inh – inhibitors of M. tuberculosis serine protease Rv3671c. 320,000 tested, 0.048% active. P9WHR9. inhibition, % at 5.96 µM; in the data active means inhibition above about 38%;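 further: extracellular domain of Rv3671c used as enzyme; 0% = enzyme with DMSO and 100% = no enzyme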
# Target sequence (P9WHR9 whole entry, looked up, the tested form may be a part): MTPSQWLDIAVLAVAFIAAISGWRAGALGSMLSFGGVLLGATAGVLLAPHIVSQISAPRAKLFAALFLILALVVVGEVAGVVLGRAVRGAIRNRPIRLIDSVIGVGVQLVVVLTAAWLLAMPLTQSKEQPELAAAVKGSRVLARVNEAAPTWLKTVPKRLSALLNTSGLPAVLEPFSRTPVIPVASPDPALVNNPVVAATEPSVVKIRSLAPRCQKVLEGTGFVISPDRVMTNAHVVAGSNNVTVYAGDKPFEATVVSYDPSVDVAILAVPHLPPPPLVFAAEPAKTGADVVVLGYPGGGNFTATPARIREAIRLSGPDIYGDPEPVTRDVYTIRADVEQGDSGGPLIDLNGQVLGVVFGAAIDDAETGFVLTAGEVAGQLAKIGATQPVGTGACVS
# Mtb FBA inh – inhibits M. tuberculosis FBA enzyme | P9WQA3 | purified M. tuberculosis FBA, fluorescence read-out | inhibition, % at 1 µM | 360,000 tested, 2.3% active | AID 588726; in the data active means inhibition above about 27%;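 further: 0% = vehicle and 100% = reference inhibitor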
# The depositor's hits bear a star; i = inactive; x = not tested or not shown; + = active, no number. Most compounds without a hit are left out; they make up all but 4% or so of the library.
SMILES,GDH-TPI counter,Mtb betalactam,RecA splice inh,UGM FP inh,Rv3671c inh,Mtb FBA inh
O=C(Nc1ccc2cn[nH]c2c1)c1c(Cl)cccc1Cl,0.8,-5.1,1.2,0.9,0.8,0.0
CC(C)c1ccc2oc(-c3ccc(N)cc3)nc2c1,28.9,48.6,1.4,0.2,-5.3,191.2*
CCc1nc(Nc2cccc(O)c2)c2oc3ccccc3c2n1,30.9*,5.9,2.5,2.4,x,4.4
COc1ccc(/C=C2\SC(N3CCc4ccccc4C3)=NC2=O)cc1,40.7*,4.2,13.0,-0.5,-2.3,1.2
O=C(Nc1cccc(O)c1)c1cc(-c2cccs2)on1,-5.7,0.1,3.2,-0.3,-10.4,164.8*
Nc1ccc(C(=O)N/N=C\C=C\c2ccc([N+](=O)[O-])cc2)cc1,46.7*,-1.3,0.0,-0.7,-2.6,-3.2
Cc1nc2ccccc2n1CC(O)COc1ccccc1Cl (centres undefined),23.8,-1.4,3.0,-0.9,3.9,-0.1
Cn1c(=O)c2cc(NC(=O)NCCc3ccccc3)ccc2n1Cc1cccc(C(F)(F)F)c1,5.8,x,x,x,x,130.2*
Cn1nc(C(=O)OCC(=O)c2ccccc2)c2ccccc2c1=O,5.3,-4.7,x,1.9,3.7,1.8
O=C1OC(Cc2ccccn2)C(=O)C1=C1SCCS1 (centres undefined),41.5*,-6.1,-4.5,0.1,-1.1,-2.7
CNc1cnc(-c2ccccc2OC)cn1,18.6,x,x,x,x,124.9*
CCOC(=O)c1sc2c(c1C)C(c1cccs1)C1=C(CCCC1=O)N2 (centres undefined),10.5,17.0,-16.1,6.2,-0.9,+
Cc1ccnc(NS(=O)(=O)c2ccc(NC(=O)c3ccc4c(c3)OCCO4)cc2)n1,-5.7,2.7,-2.7,1.2,4.8,0.1
Nc1ccccc1-c1nc2ccccc2[nH]1,11.4,2.9,-36.6,0.2,-10.3,+
CCCCNc1c(-c2ccc(-c3ccc(C(C)=O)cc3)c(OC)c2)nc2cnccn12,34.0*,99.5,-76.7,-0.5,6.8,15.2
O=C(Nc1ccc(-c2nc3ccc(NC(=O)c4cccs4)cc3[nH]2)cc1)c1cccs1,50.6*,0.9,-4.2,0.5,-1.6,3.6
O=C(O)c1ccc(N2N=C(c3ccccc3)CC2c2ccccc2)cc1 (centres undefined),32.2*,8.3,-429.3,2.5,2.0,+
CCn1cc(C(=O)Nc2ccc(OC)c(S(=O)(=O)N3CCCCC3)c2)c(=O)c2ccc(C)nc21,5.7,2.6,-4.2,0.9,-15.3,-5.0
Cc1ccc(-c2nnc(-c3ccc(NC(=O)c4ccco4)cc3)o2)cc1,26.6,1.1,3.0,-2.4,-14.8,2.0
COc1cc2c3nnc(-c4ccc(F)cc4)c-3cn(Cc3ccc(C)cc3)c2cc1OC,7.1,-4.9,-74.3,15.4*,3.4,2.8
O=C(OCC(=O)c1ccc[nH]1)c1ccccc1,-7.6,0.2,-0.3,3.2,-10.1,-0.2
CCOC(=O)c1c(C)[nH]c(C(=O)COC(=O)C2CC2C)c1C (centres undefined),-2.2,2.0,0.7,-2.6,0.5,-0.9
CCOc1cc(/C=C2/C(=O)N(c3ccccc3)N=C2C)ccc1OC(=O)c1cccs1,8.4,67.4,-11.1,2.3,-174.8,-2.4
Cc1cc(=O)oc2cc(OC(=O)C3CCN(C(=O)c4ccc(F)cc4)CC3)ccc12,3.1,0.4,-3.7,-0.3,5.7,148.3*
O=C(NCc1cccnc1)c1ccc(Cl)c(Cl)c1,2.3,-5.3,0.8,-1.4,-6.6,5.0
SMILES,GDH-TPI counter,Mtb betalactam,RecA splice inh,UGM FP inh,Rv3671c inh,Mtb FBA inh
Cn1c(=O)c2cc(NC(=O)NCCc3ccccc3)ccc2n1Cc1ccccc1,-3.5,x,x,x,x,127.2*
CCn1c(COc2ccccc2C)nnc1SCC(=O)NCc1ccccc1,-6.7,-8.0,-0.7,-0.2,3.3,0.8
NS(=O)(=O)c1ccc(NNC(=O)c2ccc(Br)o2)c([N+](=O)[O-])c1,44.6*,-4.5,x,2.1,-4.3,-4.6
COc1ccc(C(=O)NCCC(C)C)cc1S(=O)(=O)N1CCOCC1,-7.2,-3.1,-5.6,1.9,-5.2,1.3
CCS(=O)(=O)c1ccc(C=NNc2nc3ccccc3o2)cc1,37.0*,x,x,x,x,-2.4
COC(=O)c1ccc(/C=C2\CCn3c2nc2cc(C(=O)O)ccc2c3=O)cc1,13.7,1.0,0.5,1.3,-8.5,12.1
C=CCOc1cccc(/C=N/NC(=O)C(=O)NCc2ccco2)c1,17.6,57.7,-2.9,-0.9,2.9,-2.5
